Common to all, as to assay: DAPPL (digital affinity profiling via proximity ligation, sequencing); 10 mM Tris-HCl pH 7.5, 50 mM NaCl, 1 mM DTT, 4% glycerol, room temperature, 30 min; GST-TFs on glutathione beads, 16-mer random dsDNA library, 0.1% formaldehyde crosslink after washing; high values mean tight binding
The target of one test is T1, FEV (Homo sapiens, UniProt Q99581 1-238).
T1 sequence: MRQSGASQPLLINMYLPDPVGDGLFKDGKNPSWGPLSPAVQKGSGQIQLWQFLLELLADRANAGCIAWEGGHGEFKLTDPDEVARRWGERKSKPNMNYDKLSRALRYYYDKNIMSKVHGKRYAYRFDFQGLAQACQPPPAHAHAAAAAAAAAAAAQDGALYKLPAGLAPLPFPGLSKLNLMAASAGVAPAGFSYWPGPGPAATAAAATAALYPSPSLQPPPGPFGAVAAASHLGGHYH
The settings on record: protein: recombinant; tags: N-terminal GST; dsDNA, one strand shown. The procedure, abridged:
(§1)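 Pools were built from human transcription factors expressed in yeast as GST fusions, captured on glutathione beads and DNA-barcoded, along with a tag-only sample. Incubation with 200 nmole of a 16-mer random double-stranded DNA library lasted 30 min at room temperature in Tris/NaCl/DTT/glycerol buffer, and was followed by washing, 0.1% formaldehyde crosslinking, proximity ligation, PCR amplification and Illumina NextSeq500 sequencing. Binding signal is the quotient of each hexamer's read frequency for a factor and its frequency for the tag-only sample.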

Another test addresses ETV5 (Homo sapiens, UniProt P41161 1-510). The note with it: protein: recombinant; tags: N-terminal GST; dsDNA, one strand shown. In a few lines: as §1
A further test concerns the target HSF1 (Homo sapiens, UniProt Q00613 1-529). The note with it: protein: recombinant; tags: N-terminal GST; chain copies: 3; dsDNA, one strand shown. In a few lines: as §1
The next test addresses T2, SPIC (Homo sapiens, UniProt Q8N5J4 1-248).
T2 sequence: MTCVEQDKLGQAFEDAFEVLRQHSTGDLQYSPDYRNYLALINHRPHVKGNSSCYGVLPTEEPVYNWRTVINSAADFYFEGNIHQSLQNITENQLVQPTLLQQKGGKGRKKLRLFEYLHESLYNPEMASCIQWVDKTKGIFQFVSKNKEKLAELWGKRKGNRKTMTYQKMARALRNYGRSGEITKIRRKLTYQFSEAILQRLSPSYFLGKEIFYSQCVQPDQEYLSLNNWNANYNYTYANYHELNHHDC
The note with it: protein: recombinant; tags: N-terminal GST; dsDNA, one strand shown. The procedure, abridged:
as §1

For the next test, the target named is ELF4 (Homo sapiens, UniProt Q99607 1-663). The note with it: protein: recombinant; tags: N-terminal GST; dsDNA, one strand shown. The procedure, abridged:
as §1

A further test has as its target T3, ELK4 (Homo sapiens, UniProt P28324-2 1-405).
T3 sequence: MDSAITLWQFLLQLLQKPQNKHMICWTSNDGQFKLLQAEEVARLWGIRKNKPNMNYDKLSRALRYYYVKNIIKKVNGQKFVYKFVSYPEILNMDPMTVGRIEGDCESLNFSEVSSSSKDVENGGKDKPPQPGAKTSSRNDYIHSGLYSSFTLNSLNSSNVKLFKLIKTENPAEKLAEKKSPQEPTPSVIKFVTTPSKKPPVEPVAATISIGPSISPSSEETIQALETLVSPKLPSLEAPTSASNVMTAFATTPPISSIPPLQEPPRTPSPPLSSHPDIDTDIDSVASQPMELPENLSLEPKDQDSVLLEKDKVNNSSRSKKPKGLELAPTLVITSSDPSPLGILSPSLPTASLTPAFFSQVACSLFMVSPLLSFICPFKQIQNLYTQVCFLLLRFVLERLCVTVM
The settings on record: protein: recombinant; tags: N-terminal GST; dsDNA, one strand shown. In a few lines: as §1

A further test has as its target T4, ETV2 (Homo sapiens, UniProt O00321 1-342).
T4 sequence: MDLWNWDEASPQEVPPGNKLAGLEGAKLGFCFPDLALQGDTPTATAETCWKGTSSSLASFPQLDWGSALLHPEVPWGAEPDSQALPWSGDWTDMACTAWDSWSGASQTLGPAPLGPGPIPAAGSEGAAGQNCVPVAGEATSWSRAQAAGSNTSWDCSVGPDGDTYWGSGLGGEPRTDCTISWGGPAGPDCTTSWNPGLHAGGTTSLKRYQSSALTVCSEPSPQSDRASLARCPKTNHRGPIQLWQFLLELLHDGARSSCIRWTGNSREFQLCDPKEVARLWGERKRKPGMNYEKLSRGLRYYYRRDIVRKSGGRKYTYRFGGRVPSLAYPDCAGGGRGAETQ
The note with it: protein: recombinant; tags: N-terminal GST; dsDNA, one strand shown. In a few lines: as §1

Another test concerns the target T5, ELF3 (Homo sapiens, UniProt P78545 1-371).
T5 sequence: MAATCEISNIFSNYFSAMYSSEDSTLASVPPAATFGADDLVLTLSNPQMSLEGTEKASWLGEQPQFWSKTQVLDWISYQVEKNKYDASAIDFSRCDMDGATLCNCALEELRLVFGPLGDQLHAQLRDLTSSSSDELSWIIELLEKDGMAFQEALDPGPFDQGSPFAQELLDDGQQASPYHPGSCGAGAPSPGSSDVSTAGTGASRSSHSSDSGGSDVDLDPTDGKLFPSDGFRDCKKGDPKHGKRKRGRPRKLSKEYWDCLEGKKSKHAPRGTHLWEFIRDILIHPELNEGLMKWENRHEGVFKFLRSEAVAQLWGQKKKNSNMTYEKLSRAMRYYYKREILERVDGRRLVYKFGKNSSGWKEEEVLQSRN
The settings on record: protein: recombinant; tags: N-terminal GST; dsDNA, one strand shown. The procedure, abridged: as §1

A further test concerns the target CRX (Homo sapiens, UniProt O43186 1-299). The note with it: protein: recombinant; tags: N-terminal GST; dsDNA, one strand shown. The procedure, abridged: as §1
The next test deals with ETV1 (Homo sapiens, UniProt P50549 1-477). The note with it: protein: recombinant; tags: N-terminal GST; dsDNA, one strand shown. The procedure, abridged:
as §1

The target of a further test is T6, ERF (Homo sapiens, UniProt P50548 1-548).
T6 sequence: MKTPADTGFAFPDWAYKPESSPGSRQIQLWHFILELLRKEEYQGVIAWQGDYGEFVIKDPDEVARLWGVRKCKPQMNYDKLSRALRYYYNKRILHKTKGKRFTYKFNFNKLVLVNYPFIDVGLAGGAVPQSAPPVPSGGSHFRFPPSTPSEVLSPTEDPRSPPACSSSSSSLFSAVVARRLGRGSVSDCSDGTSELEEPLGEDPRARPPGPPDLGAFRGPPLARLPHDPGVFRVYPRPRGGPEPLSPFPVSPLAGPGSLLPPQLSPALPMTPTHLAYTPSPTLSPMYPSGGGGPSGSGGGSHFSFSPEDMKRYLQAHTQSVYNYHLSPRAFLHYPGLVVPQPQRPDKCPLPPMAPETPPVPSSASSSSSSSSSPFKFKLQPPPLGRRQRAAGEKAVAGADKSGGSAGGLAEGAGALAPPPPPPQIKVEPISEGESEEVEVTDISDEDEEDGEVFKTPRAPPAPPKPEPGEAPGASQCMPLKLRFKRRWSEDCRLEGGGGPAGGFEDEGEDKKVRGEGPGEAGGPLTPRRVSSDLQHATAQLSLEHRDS
The note with it: protein: recombinant; tags: N-terminal GST; dsDNA, one strand shown. In a few lines: as §1

The target in another test is T7, ETV3L (Homo sapiens, UniProt Q6ZN32 1-361).
T7 sequence: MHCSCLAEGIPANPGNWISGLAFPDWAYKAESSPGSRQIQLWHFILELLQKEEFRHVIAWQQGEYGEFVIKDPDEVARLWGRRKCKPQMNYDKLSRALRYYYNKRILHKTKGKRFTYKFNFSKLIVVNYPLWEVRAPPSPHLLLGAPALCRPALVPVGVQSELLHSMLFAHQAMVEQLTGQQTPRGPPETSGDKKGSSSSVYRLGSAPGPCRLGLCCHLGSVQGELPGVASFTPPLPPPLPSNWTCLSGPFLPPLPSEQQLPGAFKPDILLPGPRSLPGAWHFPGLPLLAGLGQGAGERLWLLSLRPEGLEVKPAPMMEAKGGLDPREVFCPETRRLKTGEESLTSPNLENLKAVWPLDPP
The settings on record: protein: recombinant; tags: N-terminal GST; dsDNA, one strand shown. In a few lines: as §1

The target of a further test is T8, ETS2 (Homo sapiens, UniProt P15036 1-469).
T8 sequence: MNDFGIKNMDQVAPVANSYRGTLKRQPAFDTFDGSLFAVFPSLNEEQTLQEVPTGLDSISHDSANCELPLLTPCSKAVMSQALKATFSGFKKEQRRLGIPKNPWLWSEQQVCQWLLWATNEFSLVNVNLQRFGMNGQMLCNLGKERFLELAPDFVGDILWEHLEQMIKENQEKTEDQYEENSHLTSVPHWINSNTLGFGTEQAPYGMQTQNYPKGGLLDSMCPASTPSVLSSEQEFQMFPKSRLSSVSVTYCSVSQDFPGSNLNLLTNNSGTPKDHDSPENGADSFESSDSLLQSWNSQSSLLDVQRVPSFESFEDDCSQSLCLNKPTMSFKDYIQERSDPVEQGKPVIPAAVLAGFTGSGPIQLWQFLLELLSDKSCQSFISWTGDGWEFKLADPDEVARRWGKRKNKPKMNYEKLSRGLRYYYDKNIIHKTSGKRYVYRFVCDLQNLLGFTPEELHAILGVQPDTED
The settings on record: protein: recombinant; tags: N-terminal GST; dsDNA, one strand shown. The procedure, abridged: as §1

In the next test the target is T9, SPDEF (Homo sapiens, UniProt O95238 1-335).
T9 sequence: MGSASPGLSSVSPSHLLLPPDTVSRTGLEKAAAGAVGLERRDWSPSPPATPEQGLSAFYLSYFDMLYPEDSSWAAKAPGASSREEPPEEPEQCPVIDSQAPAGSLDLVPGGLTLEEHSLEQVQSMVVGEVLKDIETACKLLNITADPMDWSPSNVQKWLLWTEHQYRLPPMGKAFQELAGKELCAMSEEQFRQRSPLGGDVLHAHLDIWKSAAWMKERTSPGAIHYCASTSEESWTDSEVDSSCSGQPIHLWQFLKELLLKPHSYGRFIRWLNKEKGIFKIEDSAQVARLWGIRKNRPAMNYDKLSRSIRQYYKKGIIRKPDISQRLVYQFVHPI
The settings on record: protein: recombinant; tags: N-terminal GST; dsDNA, one strand shown. The procedure, abridged: as §1

The target in the next test is T10, ETV7 (Homo sapiens, UniProt Q9Y603 1-341).
T10 sequence: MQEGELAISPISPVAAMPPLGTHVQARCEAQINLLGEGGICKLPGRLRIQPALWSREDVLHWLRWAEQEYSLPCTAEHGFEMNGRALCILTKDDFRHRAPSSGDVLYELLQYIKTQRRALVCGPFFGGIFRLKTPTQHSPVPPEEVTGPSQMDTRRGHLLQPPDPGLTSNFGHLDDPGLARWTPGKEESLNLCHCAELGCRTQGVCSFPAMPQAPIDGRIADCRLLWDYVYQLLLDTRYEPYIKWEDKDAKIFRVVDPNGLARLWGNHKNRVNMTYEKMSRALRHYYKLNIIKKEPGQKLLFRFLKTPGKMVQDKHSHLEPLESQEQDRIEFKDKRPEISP
The note with it: protein: recombinant; tags: N-terminal GST; dsDNA, one strand shown. The procedure, abridged:
as §1

For the next test, the target named is T11, ELF5 (Homo sapiens, UniProt Q9UKW6-2 1-255).
T11 sequence: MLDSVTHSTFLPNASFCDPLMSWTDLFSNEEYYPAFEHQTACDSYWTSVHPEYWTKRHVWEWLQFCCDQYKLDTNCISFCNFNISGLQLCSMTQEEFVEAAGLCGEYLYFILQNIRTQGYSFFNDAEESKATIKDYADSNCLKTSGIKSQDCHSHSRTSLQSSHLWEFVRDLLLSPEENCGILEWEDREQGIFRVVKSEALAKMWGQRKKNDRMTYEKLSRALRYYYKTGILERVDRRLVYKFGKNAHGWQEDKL
The settings on record: protein: recombinant; tags: N-terminal GST; dsDNA, one strand shown. The procedure, abridged: as §1

A further test concerns the target T12, ETV3 (Homo sapiens, UniProt P41162-2 1-143).
T12 sequence: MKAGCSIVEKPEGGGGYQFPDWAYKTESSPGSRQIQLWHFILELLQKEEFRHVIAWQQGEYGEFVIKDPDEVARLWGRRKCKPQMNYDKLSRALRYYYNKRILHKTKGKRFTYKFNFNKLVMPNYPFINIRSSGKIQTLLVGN
The settings on record: protein: recombinant; tags: N-terminal GST; dsDNA, one strand shown. In a few lines: as §1

The target of a further test is ETV6 (Homo sapiens, UniProt P41212 1-452). The note with it: protein: recombinant; tags: N-terminal GST; dsDNA, one strand shown. In a few lines: as §1
ETV6, sequence (P41212 whole entry): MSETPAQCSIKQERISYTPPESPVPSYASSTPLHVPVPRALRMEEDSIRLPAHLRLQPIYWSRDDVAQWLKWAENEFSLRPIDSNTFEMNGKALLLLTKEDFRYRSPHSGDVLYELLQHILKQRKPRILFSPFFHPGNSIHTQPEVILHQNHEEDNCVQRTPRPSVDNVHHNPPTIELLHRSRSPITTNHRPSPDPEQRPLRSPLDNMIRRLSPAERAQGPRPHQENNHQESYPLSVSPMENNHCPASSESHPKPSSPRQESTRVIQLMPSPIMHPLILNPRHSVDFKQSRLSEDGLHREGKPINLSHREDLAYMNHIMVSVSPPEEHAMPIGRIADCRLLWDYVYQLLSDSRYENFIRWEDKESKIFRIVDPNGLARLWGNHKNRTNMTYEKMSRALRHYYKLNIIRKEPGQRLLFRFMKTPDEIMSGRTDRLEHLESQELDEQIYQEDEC

ELF4, sequence (Q99607 whole entry): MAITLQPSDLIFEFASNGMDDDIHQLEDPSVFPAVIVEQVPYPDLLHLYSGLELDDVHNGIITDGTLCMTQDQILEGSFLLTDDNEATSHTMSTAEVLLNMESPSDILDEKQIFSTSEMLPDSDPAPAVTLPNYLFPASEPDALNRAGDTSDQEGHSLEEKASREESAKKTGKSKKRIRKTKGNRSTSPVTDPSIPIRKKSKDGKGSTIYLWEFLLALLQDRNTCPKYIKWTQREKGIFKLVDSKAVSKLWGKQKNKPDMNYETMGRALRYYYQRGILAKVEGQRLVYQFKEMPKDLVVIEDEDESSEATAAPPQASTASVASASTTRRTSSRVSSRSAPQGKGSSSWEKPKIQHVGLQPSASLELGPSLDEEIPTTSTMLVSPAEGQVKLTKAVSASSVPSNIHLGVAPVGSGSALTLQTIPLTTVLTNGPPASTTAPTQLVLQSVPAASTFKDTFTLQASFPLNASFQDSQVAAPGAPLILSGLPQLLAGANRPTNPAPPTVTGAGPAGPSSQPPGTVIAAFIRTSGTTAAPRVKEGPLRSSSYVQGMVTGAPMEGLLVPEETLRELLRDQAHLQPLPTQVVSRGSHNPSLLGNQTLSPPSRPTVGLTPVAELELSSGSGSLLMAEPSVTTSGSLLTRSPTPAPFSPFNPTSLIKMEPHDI
ETV1, sequence (P50549 whole entry): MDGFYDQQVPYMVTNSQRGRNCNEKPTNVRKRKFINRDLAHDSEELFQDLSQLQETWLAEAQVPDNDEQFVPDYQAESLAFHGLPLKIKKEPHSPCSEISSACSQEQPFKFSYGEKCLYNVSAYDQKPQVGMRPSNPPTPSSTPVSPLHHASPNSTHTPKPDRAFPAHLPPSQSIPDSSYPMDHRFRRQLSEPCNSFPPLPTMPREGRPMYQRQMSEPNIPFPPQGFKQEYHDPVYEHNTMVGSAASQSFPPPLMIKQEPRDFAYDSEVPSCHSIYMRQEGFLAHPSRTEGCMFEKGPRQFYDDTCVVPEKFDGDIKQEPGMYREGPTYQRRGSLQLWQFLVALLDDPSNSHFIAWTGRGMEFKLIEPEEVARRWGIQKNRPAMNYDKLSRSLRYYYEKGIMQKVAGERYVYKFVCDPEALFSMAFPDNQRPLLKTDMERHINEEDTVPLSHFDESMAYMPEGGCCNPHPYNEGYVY
HSF1, sequence (Q00613 whole entry): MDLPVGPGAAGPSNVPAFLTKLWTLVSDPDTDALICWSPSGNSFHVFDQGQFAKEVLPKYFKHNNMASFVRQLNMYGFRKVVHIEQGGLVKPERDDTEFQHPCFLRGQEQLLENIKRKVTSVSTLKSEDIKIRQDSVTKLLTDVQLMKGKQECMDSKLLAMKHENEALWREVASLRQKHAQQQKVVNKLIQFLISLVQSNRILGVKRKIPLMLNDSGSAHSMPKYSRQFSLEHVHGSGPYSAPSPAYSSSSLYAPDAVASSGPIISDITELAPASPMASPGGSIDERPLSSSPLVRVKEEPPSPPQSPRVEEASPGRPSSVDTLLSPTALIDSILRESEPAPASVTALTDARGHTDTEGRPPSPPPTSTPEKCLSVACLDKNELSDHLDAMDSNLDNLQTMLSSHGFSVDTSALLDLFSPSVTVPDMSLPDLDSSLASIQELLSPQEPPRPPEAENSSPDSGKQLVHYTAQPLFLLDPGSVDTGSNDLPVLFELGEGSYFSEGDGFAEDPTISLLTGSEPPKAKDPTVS
CRX, sequence (O43186 whole entry): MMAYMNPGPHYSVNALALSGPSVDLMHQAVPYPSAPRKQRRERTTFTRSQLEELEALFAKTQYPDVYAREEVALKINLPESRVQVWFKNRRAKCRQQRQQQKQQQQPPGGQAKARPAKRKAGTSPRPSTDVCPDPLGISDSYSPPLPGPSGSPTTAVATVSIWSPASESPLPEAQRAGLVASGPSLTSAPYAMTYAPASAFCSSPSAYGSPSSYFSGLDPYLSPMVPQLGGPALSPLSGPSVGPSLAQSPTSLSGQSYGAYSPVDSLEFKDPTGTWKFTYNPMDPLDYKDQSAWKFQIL
ETV5, sequence (P41161 whole entry): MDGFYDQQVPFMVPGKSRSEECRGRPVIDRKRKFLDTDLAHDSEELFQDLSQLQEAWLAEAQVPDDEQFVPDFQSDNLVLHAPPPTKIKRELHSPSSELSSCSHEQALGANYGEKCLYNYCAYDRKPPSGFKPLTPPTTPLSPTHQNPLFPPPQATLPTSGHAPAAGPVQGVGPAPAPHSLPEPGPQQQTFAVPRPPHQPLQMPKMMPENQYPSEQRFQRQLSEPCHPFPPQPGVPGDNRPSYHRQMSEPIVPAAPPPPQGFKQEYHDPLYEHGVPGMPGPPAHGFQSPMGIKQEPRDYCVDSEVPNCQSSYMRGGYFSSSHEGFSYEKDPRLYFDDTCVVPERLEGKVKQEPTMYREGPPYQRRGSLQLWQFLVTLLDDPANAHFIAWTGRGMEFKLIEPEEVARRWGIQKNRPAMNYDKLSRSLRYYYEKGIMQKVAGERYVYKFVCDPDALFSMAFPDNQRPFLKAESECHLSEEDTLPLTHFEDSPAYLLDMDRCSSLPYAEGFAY

Consider CTCTCA, for which the binding signal with FEV is 1.44 fold enrichment (6-mer frequency, TF over GST control); with ETV5, 1.35 fold enrichment (6-mer frequency, TF over GST control); with HSF1 it was 1.2 fold enrichment (6-mer frequency, TF over GST control); with SPIC, 1.21 fold enrichment (6-mer frequency, TF over GST control); with ELF4, 1.42 fold enrichment (6-mer frequency, TF over GST control); in the test with ELK4, 1.45 fold enrichment (6-mer frequency, TF over GST control). The binding signal with ETV2 was 1.33 fold enrichment (6-mer frequency, TF over GST control); with ELF3, 1.47 fold enrichment (6-mer frequency, TF over GST control); in the test with CRX, 1.24 fold enrichment (6-mer frequency, TF over GST control); with ETV1, 1.51 fold enrichment (6-mer frequency, TF over GST control); with ERF, 1.5 fold enrichment (6-mer frequency, TF over GST control); with ETV3L, 1.39 fold enrichment (6-mer frequency, TF over GST control). Further, the binding signal with ETS2 is 1.42 fold enrichment (6-mer frequency, TF over GST control); with SPDEF, 1.32 fold enrichment (6-mer frequency, TF over GST control); with ETV7, 1.11 fold enrichment (6-mer frequency, TF over GST control); in the test with ELF5, 1.28 fold enrichment (6-mer frequency, TF over GST control); with ETV3, 1.43 fold enrichment (6-mer frequency, TF over GST control); with ETV6, 1.36 fold enrichment (6-mer frequency, TF over GST control).

For the origin of these results see PMC7862700, “An all-to-all approach to the identification of sequence-specific readers for epigenetic DNA modifications on cytosine”.
